The full list was thinned out, with hits kept by preference.
nsP2pro primary: CHIKV nsP2 protease inhibition, primary qHTS | FRET peptide cleavage, nsP2pro, fluorescence 1 h | Q8JUX6 | 31,000 tested, 1.1% active | Potency, µM (highest dose often 24.9 µM), for the others: top-dose activity change, negative = inhibition, hits mostly inhibitors; further: nearly all actives have a fitted effect of over 60% in size
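Purified recombinant nsP2pro (150 nM final) in 10 mM Tris-HCl pH 8.0 with 0.01% Tween 20 was preincubated 15 min at room temperature with compound (7 concentrations, up to 25 uM). FRET peptide 2 substrate (2.5 uM final) was then added; fluorescence was read after 1 h.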
nsP2 cell sec: secondary cell-based test for CHIKV nsP2 protease inhibitors; shares compounds with nsP2pro primary; cell-based CHIKV nsP2 protease reporter assay; Potency, µM (doses to about 51.1 µM), inactives show top-dose activity change, negative = inhibition, most hits filed as inhibitors; 450 tested, 10% active; AID 1964100; further: nearly all actives have a fitted effect of over 70% in size
CHIKV NSP2 FL: inhibits full-length CHIKV NSP2 enzyme; shares compounds with nsP2pro primary; Full-length CHIKV NSP2 protease enzymatic counterscreen; Potency, µM (top dose mostly 50.7 µM), for inactives: at the top dose activity change, negative = inhibition, hits mostly inhibitors; 410 tested, 39% active; further: nearly all actives have a fitted effect of over 65% in size
Furin counterscr: selectivity counter-screen for CHIKV nsP2 protease inhibitors: human furin | Recombinant human furin enzymatic counterscreen, fluorogenic substrate | AID 1964102 | Potency, µM (top dose mostly 50.6 µM), without a hit: at the highest dose activity change, negative = inhibition, most hits filed as inhibitors | 410 tested, 6% active | shares compounds with nsP2pro primary
NS23 peptide cs: selectivity test for CHIKV nsP2 protease inhibitors: endogenous NS2/3 peptide; Purified CHIKV nsP2 protease, endogenous NS2/3 peptide cleavage; AID 1964103; Potency, µM (top dose mostly 51 µM), for inactives: at the highest dose activity change, negative = inhibition, most hits filed as inhibitors; shares compounds with nsP2pro primary; 410 tested, 34% active; further: nearly all actives have a fitted effect of over 55% in size
Papain counter: papain protease inhibition, counterscreen for nsP2pro inhibitors. shares compounds with nsP2pro primary. purified papain protease activity, enzymatic inhibition. Potency, µM (top dose mostly 51 µM), without a hit: at the top dose activity change, negative = inhibition, most hits filed as inhibitors. 410 tested, 5% active
Target sequence (P00784 whole entry, looked up): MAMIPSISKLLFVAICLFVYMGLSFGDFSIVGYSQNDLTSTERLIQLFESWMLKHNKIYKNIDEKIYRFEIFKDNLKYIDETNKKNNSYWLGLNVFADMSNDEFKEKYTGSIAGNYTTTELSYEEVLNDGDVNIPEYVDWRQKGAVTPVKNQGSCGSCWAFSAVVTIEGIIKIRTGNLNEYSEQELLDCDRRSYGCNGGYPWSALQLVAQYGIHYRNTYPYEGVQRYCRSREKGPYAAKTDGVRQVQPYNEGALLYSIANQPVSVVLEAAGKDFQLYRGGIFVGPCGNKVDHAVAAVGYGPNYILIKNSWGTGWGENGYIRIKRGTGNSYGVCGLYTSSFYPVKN
nsP2pro conf qHTS: CHIKV nsP2 protease inhibition, confirmatory qHTS. shares compounds with nsP2pro primary. 410 tested, 43% active. AID 1964105. Potency, µM (doses to about 25.5 µM), without a hit: at the top dose activity change, negative = inhibition, actives largely listed as inhibitors. CHIKV nsP2 protease enzymatic activity, qHTS; further: nearly all actives have a fitted effect of over 75% in size
HCV NS3 4A cs: HCV NS3/4A protease inhibition, counterscreen; shares compounds with nsP2pro primary; HCV NS3/4A protease biochemical counterscreen; Potency, µM (titrated, usually from 50.9 µM), hits mostly inhibitors; 410 tested, 20% active; further: nearly all actives have a fitted effect of over 55% in size
Active calls of the source: *; i = inactive; ? = inconclusive; [ ] = dose if it differs, or a comment. The call rests on the fitted dose curve. On the % scale 0 is the no-effect control and ±100 the full control effect; potency means the concentration at half of the fitted maximal effect.

SMILES	nsP2pro primary	others
O=C(O)c1cc(O)c2c(c1)C(=O)c1cccc(O)c1C2=O	?	nsP2 cell sec=-12.3%;CHIKV NSP2 FL=14.8%;Furin counterscr=4.7%;NS23 peptide cs=i;Papain counter=?;nsP2pro conf qHTS=22.5%;HCV NS3 4A cs=i
CCC(CN)CC(C)CNCC(O)CNCC(CC)CC(CC)CN (stereo unspecified)	-5.3%
Cc1cccc(-n2cnc3cc(C(=O)N4CCC(C(F)(F)F)CC4)ccc32)c1	1.0%
Cc1ccc(-n2nccn2)c(C(=O)N2CCN(c3nc4cc(Cl)ccc4o3)CC[C@H]2C)c1	4.5%
COC(=O)N[C@H](C(=O)N1CCC[C@H]1c1ncc(-c2ccc3c(c2)O[C@@H](c2ccccc2)n2c-3cc3cc(-c4cnc([C@@H]5CCCN5C(=O)[C@@H](NC(=O)OC)C(C)C)[nH]4)ccc32)[nH]1)C(C)C	-0.2%
O=S(=O)(Nc1ccccc1)c1ccc(NCc2cccc(Cl)c2O)cc1	-23.3%
CCCCN1C(=O)c2ccccc2C1=O	-6.7%
CSCCC(C=O)NC(=O)C(CC(C)C)NC(=O)C(CC(C)C)NC(C)=O (stereo unspecified)	-21.7%
C[C@@H]1CN(C(=O)c2cccc(N3CCNC3=O)c2)C[C@@]1(O)C1CC1	i
CC/C=C\C/C=C\C/C=C\C/C=C\C/C=C\CCCC(=O)O	?	nsP2 cell sec=13.1%[100 µM];CHIKV NSP2 FL=6.68µM*;Furin counterscr=-10.8%[100 µM];NS23 peptide cs=?;Papain counter=33.5µM*;nsP2pro conf qHTS=8.19µM*;HCV NS3 4A cs=i
COC(=O)C1(O)C(OC(C)=O)CCC2C3(CC(c4ccoc4)OC3=O)C(C)=CCC21C(=O)OC (stereo unspecified)	1.92µM*	nsP2 cell sec=-7.4%[17.6 µM];CHIKV NSP2 FL=-15.1%[17.3 µM];Furin counterscr=-3.3%[17.3 µM];NS23 peptide cs=i;Papain counter=-7.1%[17.2 µM];nsP2pro conf qHTS=36.2%[8.62 µM];HCV NS3 4A cs=i
CC(=O)N1CC2(CCCN(C3CCCCC3)C2)Cc2ccccc21 (stereo unspecified)	-14.2%
COc1cccc(CNc2ccc(S(=O)(=O)Nc3ccccc3)cc2)c1O	i
COC(=O)N[C@H](C(=O)N1CCC[C@H]1c1ncc(-c2ccc(-c3ccc(-c4cnc([C@@H]5CCCN5C(=O)[C@@H](NC(=O)OC)C(C)C)[nH]4)cc3)cc2)[nH]1)C(C)C	?	nsP2 cell sec=-10.8%;CHIKV NSP2 FL=?;Furin counterscr=-8.2%;NS23 peptide cs=-18.8%;Papain counter=i;nsP2pro conf qHTS=?;HCV NS3 4A cs=i
O=C(NC1CCCc2c1cnn2-c1ccc(F)cc1F)c1ccc(C(=O)c2ccccc2)cc1 (stereo unspecified)	-3.1%
O=C1CCCC2=C1C(c1[nH]ncc1Cl)NC(=NCc1ncc[nH]1)N2 (stereo unspecified)	-5.1%
CCOC(=O)C1=C(C)NC(C)=C(C(=O)OCC)C1c1ccccc1/C=C/C(=O)OC(C)(C)C	-20.9%
CCCSc1ncc(Cl)c(C(=O)N(Cc2ccc(Cl)cc2)Cc2ccco2)n1	36.6%
CCn1cc(-c2cccc(C(F)(F)F)c2)c2sc(C(N)=NC3CCS(=O)(=O)CC3)cc2c1=O	36.6%
Cc1cc(CCCOc2c(C)cc(-c3noc(C(F)(F)F)n3)cc2C)on1	?	nsP2 cell sec=-6.6%;CHIKV NSP2 FL=21.1%;Furin counterscr=-16.5%;NS23 peptide cs=0.0%;Papain counter=-9.2%;nsP2pro conf qHTS=-14.1%;HCV NS3 4A cs=i
CC(=O)N1CCC(C(=O)N(CCCN2CCC(Cc3ccc(C(N)=O)cc3)CC2)c2ccc(C)c(Cl)c2)CC1	-20.5%
O=C(/C=C/c1ccc(O)c2c1[C@H](C(=O)O)[C@@H](c1ccc(O)c(O)c1)O2)O[C@H](Cc1ccc(O)c(O)c1)C(=O)O	86.7%
CCOCCCNC(=O)C(c1ccc(OC)cc1)N(Cc1cccs1)C(=O)CNC(C)=O (stereo unspecified)	-10.0%
O=C1c2ccccc2-c2nc3nnnn3nc21 (tested in a mixture with another compound)	?	nsP2 cell sec=?;CHIKV NSP2 FL=?;Furin counterscr=-18.6%;NS23 peptide cs=0.919µM*;Papain counter=-23.4%;nsP2pro conf qHTS=?;HCV NS3 4A cs=i
CC/C(C)=C/C(=O)OC1C(OC2(C)CCC3C(C4C(C)CCC42)C3(C)C)OC(C)C(O)C1O (stereo unspecified)	?	nsP2 cell sec=?;CHIKV NSP2 FL=4.8%[17.3 µM];Furin counterscr=-17.0%[17.3 µM];NS23 peptide cs=-1.6%[17.2 µM];Papain counter=?;nsP2pro conf qHTS=-9.8%[8.62 µM];HCV NS3 4A cs=i
SMILES	nsP2pro primary	others
C=C(NC(=O)C(=C)NC(=O)c1csc(C2=N[C@H]3c4csc(n4)[C@H]4NC(=O)c5csc(n5)[C@H]([C@@](C)(O)[C@@H](C)O)NC(=O)[C@H]5CSC(=N5)C(=CC)NC(=O)[C@H]([C@@H](C)O)NC(=O)c5csc(n5)[C@]3(CC2)NC(=O)[C@H](C)NC(=O)C(=C)NC(=O)[C@H](C)NC(=O)[C@H](C(C)CC)N[C@@H]2C=Cc3c([C@H](C)O)cc(nc3[C@H]2O)C(=O)O[C@@H]4C)n1)C(N)=O (stereo partly specified)	50.8%
Cc1cc(NC(=O)Nc2nnc(-c3cccnc3)s2)ccc1Br	3.2%
CCCOc1ccc(C(=O)N(Cc2ccc(Cl)cc2)Cc2ccco2)cc1	-14.3%
CC1(C)S[C@@H]2[C@H](N)C(=O)N2[C@@H]1C(=O)O	1.2%[2.68 µM]
C[n+]1c2cc(N)ccc2cc2ccc(N)cc21 (tested in a mixture with another compound)	?	nsP2 cell sec=?;CHIKV NSP2 FL=-4.5%;Furin counterscr=?;NS23 peptide cs=?;Papain counter=?;nsP2pro conf qHTS=47.1%;HCV NS3 4A cs=i
O=C(/C=C/c1ccc(O)c(O)c1)O[C@@H]1C[C@@](O)(C(=O)O)C[C@@H](O)[C@@H]1O	-6.1%
CCOC(=O)C1CCN(C(=O)c2ccc3oc(-c4cccnc4)nc3c2)CC1	3.6%
COc1ccc(C=CC(=O)O)cc1	-12.2%
Brc1cnc2nc(SCc3ccccn3)[nH]c2c1	-8.1%
Cc1cccc(NC(=O)c2cc(-c3ccc(C)c(C)c3)nc3ccccc23)c1	1.4%
Cc1ccc(CN(Cc2ccco2)C(=O)c2ccc(Cl)cc2Cl)cc1	31.7%
COc1ccc(-c2nc(S(=O)(=O)c3ccc(C)cc3)c(NCc3ccccc3)o2)cc1	4.47µM*	nsP2 cell sec=?;CHIKV NSP2 FL=?;Furin counterscr=-4.0%;NS23 peptide cs=?;Papain counter=13µM*;nsP2pro conf qHTS=7.98µM*;HCV NS3 4A cs=i
COc1ccc(C(=O)N(Cc2ccco2)Cc2ccco2)c(O)c1	5.01µM*	nsP2 cell sec=20.6µM*;CHIKV NSP2 FL=?;Furin counterscr=-7.4%;NS23 peptide cs=?;Papain counter=-6.0%;nsP2pro conf qHTS=?;HCV NS3 4A cs=?
COCCNC(=O)Nc1ccc2nc(-c3cccs3)c(-c3cccs3)nc2c1	?	nsP2 cell sec=-3.8%;CHIKV NSP2 FL=33.8%;Furin counterscr=-9.9%;NS23 peptide cs=-9.6%;Papain counter=49.2%;nsP2pro conf qHTS=8.5%;HCV NS3 4A cs=i
O=C(NC1CCCCC1)N[C@H]1CO[C@H]2[C@@H]1OC[C@@H]2n1nnnc1-c1ccc2c(c1)OCO2	2.82µM*	nsP2 cell sec=-10.8%;CHIKV NSP2 FL=18.3µM*;Furin counterscr=16.3µM*;NS23 peptide cs=16.3µM*;Papain counter=-2.3%;nsP2pro conf qHTS=4.49µM*;HCV NS3 4A cs=?
CC1CC=C2C1CC1(O)C(=O)CC2(C)C1(C)CO (stereo unspecified)	70.8%
